RORgamma inh: blocks mouse ROR gamma transcriptional activity. P51450. Drosophila S2 Gal4-RORgamma UAS-luciferase reporter, 20 h. Potency, µM (doses to about 53.6 µM), inactives show top-dose activity change, negative = inhibition, actives largely listed as inhibitors. hit rate 5.4% among 310,000; further: nearly all actives have a fitted effect of over 60% in size
Target sequence (P51450 whole entry, looked up, the tested form may be a part): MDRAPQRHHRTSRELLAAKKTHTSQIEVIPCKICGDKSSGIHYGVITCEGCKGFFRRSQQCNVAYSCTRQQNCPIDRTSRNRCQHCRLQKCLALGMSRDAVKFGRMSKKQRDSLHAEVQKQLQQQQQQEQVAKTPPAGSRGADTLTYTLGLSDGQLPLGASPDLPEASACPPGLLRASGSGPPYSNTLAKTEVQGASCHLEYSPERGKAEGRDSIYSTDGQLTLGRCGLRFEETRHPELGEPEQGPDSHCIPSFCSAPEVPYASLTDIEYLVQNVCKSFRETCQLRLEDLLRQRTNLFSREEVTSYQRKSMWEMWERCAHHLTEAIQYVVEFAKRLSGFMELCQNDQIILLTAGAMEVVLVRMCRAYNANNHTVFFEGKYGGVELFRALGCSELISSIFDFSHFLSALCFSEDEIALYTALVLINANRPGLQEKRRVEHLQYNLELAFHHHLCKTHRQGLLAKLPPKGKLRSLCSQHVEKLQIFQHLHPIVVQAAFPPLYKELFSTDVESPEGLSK
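Stably transfected Drosophila Schneider cells are the test system, with ROR gamma fused to Gal4 and luciferase under UAS control; luminescence is read after 20 hr of 700 uM copper sulfate induction at ambient temperature.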
ALOX12 inh: ALOX12 (human) lipoxygenase inhibition. P18054. purified 12hLO, xylenol orange hydroperoxide absorbance. Potency, µM (titrated, usually from 108 µM), for inactives: top-dose activity change, negative = inhibition, hits mostly inhibitors. hit rate 1.1% among 580,000
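Hydroperoxide product was detected by ferrous iron/xylenol orange as the 573 to 405 nm absorbance ratio. Arachidonic acid at 40 uM (final) was turned over for 30 min at room temperature by 150 nM human 12hLO, pH 7.0 Hepes buffer, after 15 min compound preincubation.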
ELG1 DNA repair: ELG1-dependent DNA repair inhibition. hit rate 2.3% among 330,000. HEK293T ELG1-luciferase reporter, luminescence, 16 h; DNA damage induced by 5-fluorouridine. Potency, µM (titrated, usually from 46.1 µM), without a hit: at the highest dose activity change, negative = inhibition, actives largely listed as inhibitors; further: nearly all actives have a fitted effect of over 55% in size
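HEK293T cells expressing luciferase-tagged ELG1 (2,000/well) received 5-Fluorouridine plus compound or DMSO for 16 hr at 37 °C. Luciferase was read by ONE-Glo luminescence after 30 min at room temperature.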
TDP1 cell noCPT: qHTS for Inhibitors of human tyrosyl-DNA phosphodiesterase 1 (TDP1): qHTS in cells in absence of CPT; DT40 Tdp1-/- hTDP1 cells, no CPT, ATP luminescence, 48 h; Potency, µM (titrated, usually from 46.2 µM), for the others: at the top dose activity change, negative = growth inhibition, hits mostly inhibitors; hit rate 15% among 420,000; AID 686978, 2013; further: nearly all actives have a fitted effect of over 55% in size
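Cells were dispensed at 400 per well, compounds added by pin tool, plates incubated ≥48 hr at 37 °C, then CellTiter-Glo added for 30 min at room temperature before luminescence reading. Line: DT40 Tdp1-/- complemented with hTDP1; camptothecin omitted.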
Gal4-VP16 FLuc: counter-screen for ROR gamma inhibitors: Gal4-VP16 reporter. hit rate 3.5% among 310,000. Drosophila S2 Gal4-VP16 UAS-luciferase, luminescence, 20 h. Potency, µM (titrated, usually from 53.6 µM), inactives show at the top dose activity, negative = inhibition, hits mostly inhibitors;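 further: Gal4-VP16 expression switched on by copper sulfate through the metallothionein promoter; nearly all actives have a fitted effect of over 50% in size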
DT40 TDP1 CPT: growth inhibition of DT40 Tdp1-/-;hTDP1 cells with camptothecin (screen for TDP1 inhibitors). hit rate 12% among 420,000. Potency, µM (series often up to 46.2 µM), inactives show top-dose activity change, negative = growth inhibition, actives largely listed as inhibitors. chicken DT40 Tdp1-/-;hTDP1 cells + 20 nM CPT, ATP luminescence, 48 h; further: nearly all actives have a fitted effect of over 55% in size
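Cell growth measured by CellTiter-Glo luminescence after a minimum 48 h, 37 C compound exposure with 20 nM CPT in Tdp1-knockout DT40 cells stably expressing hTDP1, seeded 400/well; qHTS titration format.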
* = called active by the depositor; u = inconclusive; x = no result given; [ ] = remark or other dose. In the library only some 15% were active in any assay of this set; here they are far more common. The call rests on the fitted dose curve; in most records, active means well fitted curve in the direction sought with a large enough effect; inconclusive means small, poorly fitted or top-dose-only effect, or another doubt; inactive means no such curve, though single readings can be large; an effect the other way counts as inactive or inconclusive. On the % scale 0 is the no-effect control and ±100 the full control effect; potency means the concentration at half of the fitted maximal effect.

SMILES	RORgamma inh	ALOX12 inh	ELG1 DNA repair	TDP1 cell noCPT	Gal4-VP16 FLuc	DT40 TDP1 CPT
Cc1nc2c3ccccc3n(CCN3CCCCC3)c2s1	18.7%	x	-14.6%	x	5.7%	x
COC(=O)[C@]12CCCCC=C1N(Cc1cccc3ccccc13)C(=O)[C@H](CC(=O)NCCCCc1ccccc1)C2	x	62.5%	x	16.4µM*	x	u
COc1ccc(-c2cnnc(N/N=C/c3ccc(C)o3)n2)cc1	5.01µM*	-8.9%	4.0%	18.4µM*	-9.4%	u
COc1ccc(CNC(=O)CNC(c2ccccc2)c2ccccc2)cc1OC	7.2%	26.3%	8.1%	7.31µM*	-8.5%	-5.4%
COc1cc2c(cc1OC)C(c1cccs1)N(C(=O)c1ccc(S(=O)(=O)N(C)C)cc1)CC2 (centres undefined)	-15.2%	1.1%	-11.1%	u	-1.1%	u
COc1ccc(C2c3c(n(C)c4ccccc34)C(=O)N2CC(=O)Nc2ccccc2Cl)cc1 (centres undefined)	x	-4.0%	x	25.9µM*	x	u
Cc1ccc(-c2cc(C(=O)NC(C)C)c3ccccc3n2)cc1C	x	-6.5%	x	x	x	x
CCN(CC)CCNC(=O)c1n[nH]c(=O)c2ccccc12	x	6.4%	x	x	x	x
CC/C(=N\NC(=O)c1ccc(C(C)(C)C)cc1)c1ccc(C)cc1	x	22.9%	x	x	x	x
CNC(=O)[C@@H]1C[C@@H](O)CN1C1CCN(C(=O)CC2CCCC2)CC1	x	-0.4%	x	x	x	x
NCCCC[C@H]1CNC(=S)N1CC1CCCCC1	-7.0%	-1.3%	-22.3%	u	3.6%	u
O=C1NCc2ccccc2CC12CCCN2Cc1cc(F)ccc1F (centres undefined)	x	14.4%[6.33 µM]	x	x	x	x
CC(=O)c1ccc(Nc2ccc3cc(S(=O)(=O)N4CCCC4)ccc3n2)cc1	x	u	x	u	x	20.6µM*
Cc1ccc(C(=O)Nc2ccc(Oc3ccc(C(=O)O)c(C(=O)O)c3)cc2)cc1C	-30.5%	-22.5%	5.3%	0.6%	-28.2%	23.1µM*
NC(=O)c1ccc(Cn2c(C(=O)c3cc(Cl)c(N)c(Cl)c3)c3ccccc3[n+]2[O-])cc1	x	17.8µM*	0.4%	u	x	u
Brc1ccc(-c2nc3ccccn3c2Nc2ccc3c(c2)OCCO3)o1	x	-23.6%	x	u	x	25.9µM*
COc1ccc(N(C(=O)COc2cccc(C)c2)S(=O)(=O)c2ccc(C)cc2)cc1	u	-21.2%	13.9%	-28.0%	-6.9%	18.4µM*
C[C@@H]1CN([C@@H](C)CO)C(=O)c2cc(NC(=O)Nc3cccc4ccccc34)ccc2O[C@@H](C)CCCCO[C@H]1CN(C)C(=O)c1ccccc1	x	2.9%	x	20.6µM*	x	u
CCc1nc2c(c(-c3ccc(Cl)cc3)n1)CN([S+](=O)([O-])c1cccs1)CC2	x	-6.8%	x	x	x	x
Cc1cccc(CNc2cc(-c3cccc(C#N)c3)ncn2)c1	-23.7%	u	x	4.61µM*	12.6µM*	20.6µM*
O[C@H]1CC[C@@H](Cc2cc(-c3ccccc3)on2)O[C@@H]1CNC1CCCCC1	x	8.9%[176 µM]	x	x	x	x
CCN1CCN(c2ccc(NC(=O)COc3ccccc3Cl)cc2)CC1	-2.2%	0.0%	-9.6%	18.4µM*	0.0%	u
N#Cc1nc(-c2ccc(OCc3ccccc3)cc2)oc1N1CCC(C(N)=O)CC1	-29.6%	3.0%	u	u	-23.0%	-15.8%
Cc1ccc(C)c(NC(=O)c2cc3n(n2)CC(c2ccc(Cl)cc2)OC3)c1 (centres undefined)	x	-8.4%	x	x	x	x
c1ccc(-c2noc(-c3cncnc3N3CCSCC3)n2)cc1	x	49.2%	x	x	x	x
SMILES	RORgamma inh	ALOX12 inh	ELG1 DNA repair	TDP1 cell noCPT	Gal4-VP16 FLuc	DT40 TDP1 CPT
COc1ccc(S(=O)(=O)Cc2nnnn2-c2cccc(C(F)(F)F)c2)cc1	x	19.0%	x	x	x	x
CC(C)(C)c1ccc(C(=O)N2CCC2(C)C(=O)Nc2cnc3ccccc3c2)cc1 (centres undefined)	x	u	x	25.9µM*	x	23.1µM*
Cc1cc(C(=O)N[C@@H]2CN(Cc3ccccn3)C[C@H]2CN(C)C)n[nH]1	x	132.9%	x	x	x	x
CCOc1ccc(NS(=O)(=O)c2ccc(C(=O)NCC(c3ccc(OC)cc3)N3CCCC3)cc2)cc1 (centres undefined)	x	-22.6%	12.3%	13µM*	x	u
Cc1cc(C(=O)N=Nc2c(O)n(C(C)C)c3ccccc23)n[nH]1	11.2µM*	-2.3%	-24.1%	18.4µM*	u	u
COc1ccc(OC)c(C(C)NC(=O)c2ccco2)c1 (centres undefined)	-0.1%[10 µM]	4.5%	-26.7%	u	-6.1%	23.1µM*
Cc1noc(C)c1CC(=O)N[C@@H]1CN(c2ccccn2)C[C@H]1CN(C)C	x	39.9%	x	x	x	x
O=C(NCCc1ccc(Cl)cc1)C1CCN(C(=O)N2CCOc3ccccc32)CC1	28.6%	25.2%	u	23.1µM*	5.6%	25.9µM*
COc1cc2ccccc2cc1C(=O)NCC(c1cccs1)N(C)C (centres undefined)	-3.6%	465.2%	u	16.4µM*	-22.8%	u
Clc1ncnc2scc(-c3ccc(Br)cc3)c12	11.2µM*	2.8%	2.5%	u	u	u
CC(=O)NCCNC(=O)CN1CCCC(c2nc3ccccc3o2)C1 (centres undefined)	x	-15.1%	x	x	x	x
O=C(O)c1cn(-c2ccccc2)nc1-c1ccc(F)cc1	17.2%	0.4%	0.6%	5.7%	-6.7%	1.3%
O=C(Nc1ccccc1C(=O)OCC(=O)C12CC3CC(CC(C3)C1)C2)c1ccc([N+](=O)[O-])cc1Cl	x	28.1%	x	x	x	x
O=C1NC[C@H](c2ccccc2)N(CCCCC2CCCCC2)C1=O	x	-27.9%	x	-24.2%	x	u
Cc1cc(-c2nc3cc(NC(=O)C(C)C)ccc3o2)ccc1Br	x	-6.9%	x	x	x	x
CC(C)C(NC(=O)c1ccncc1)C(=O)O (centres undefined)	x	14.2%	x	x	x	x
CCCCC(C)(O)C/C=C/[C@H]1[C@H](O)CC(=O)[C@@H]1CCCCCCC(=O)OC (some centres undefined)	-0.5%[10 µM]	x	u	1.5µM*	u	u

Compound activity (PubChem BioAssay)
